Inconclusive results are not listed. Where a call stands in place of a potency, no number is given. Calls of active or inactive are those of the source. Calls come from the whole dose curve; as a rule, active = well fitted curve in the direction sought with a large enough effect; inconclusive = small, poorly fitted or top-dose-only effect, or another doubt; inactive = no such curve, though single readings can be large; an effect the other way counts as inactive or inconclusive.
target: Cytochrome P450 2C19 (Homo sapiens) (UniProt P33261); experiment: qHTS Assay for Inhibitors and Substrates of Cytochrome P450 2C19 (AID 899); details: recombinant CYP2C19, luciferin-H EGE luminescence; series mostly up to 57.1 µM; note: nearly all actives have a fitted effect of over 60% in size; note: potency is the fitted concentration of half-maximal effect
Procedure, shortened: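 In 50mM KPO4, the reaction held 5nM enzyme and KM-level (10uM) Luciferin-H EGE; it ran 60 min at 37C after NADPH regeneration and a 10 min compound preincubation. Luminescence values were scaled to 57uM ketoconazole as complete inhibition.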

Sequence of Cytochrome P450 2C19 (Homo sapiens) (P33261 whole entry, looked up): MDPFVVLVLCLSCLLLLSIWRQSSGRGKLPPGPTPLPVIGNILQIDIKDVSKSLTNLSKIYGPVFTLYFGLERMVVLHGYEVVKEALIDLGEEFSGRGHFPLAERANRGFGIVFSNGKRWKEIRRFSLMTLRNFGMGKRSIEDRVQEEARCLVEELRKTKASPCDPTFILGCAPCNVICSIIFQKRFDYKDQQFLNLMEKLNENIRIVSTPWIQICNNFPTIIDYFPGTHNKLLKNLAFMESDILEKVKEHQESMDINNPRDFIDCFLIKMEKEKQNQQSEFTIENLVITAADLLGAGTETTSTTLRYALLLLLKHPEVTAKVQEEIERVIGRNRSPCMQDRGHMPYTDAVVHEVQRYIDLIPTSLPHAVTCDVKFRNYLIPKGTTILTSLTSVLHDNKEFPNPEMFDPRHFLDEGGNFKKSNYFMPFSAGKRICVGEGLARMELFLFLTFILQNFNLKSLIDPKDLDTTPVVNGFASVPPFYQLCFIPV

SMILES | Potency | activity, negative = inhibition
Cc1ccc(C(=O)O[C@@H](C(=O)O)[C@@H](OC(=O)c2ccc(C)cc2)C(=O)O)cc1 (tested in a mixture with another compound) | inactive | –
N[C@H](CCC(=O)N[C@H](CSN=O)C(=O)NCC(=O)O)C(=O)O | 1580 nM (active) | –
C=C(Br)CN(C)CC(=C)Br | – | 46.7% [at 11.4 µM] (inactive)
O=NN(Cc1ccc(Cl)cc1)[C@@H](C(=O)O)c1ccccc1 | 398 nM (active) | –

target: Alpha-galactosidase (Coffea arabica) (UniProt Q42656); experiment: Counterscreen for Glucocerebrosidase Inhibitors: qHTS Assay for Coffee Bean alpha-Galactosidase at pH 4.5 (AID 957); details: purified coffee bean alpha-galactosidase, fluorogenic substrate; series mostly up to 76.9 µM
Procedure, shortened: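 Enzyme is added first (2 nM final), then compounds titrated from 0.7 nM to 77 uM, then 80 uM 4-methylumbelliferyl alpha-D-galactopyranoside; after 20 min at room temperature a pH 10 NaOH/glycine stop precedes fluorescence reading at 365/440 nm.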

Sequence of Alpha-galactosidase (Coffea arabica) (Q42656 whole entry, looked up): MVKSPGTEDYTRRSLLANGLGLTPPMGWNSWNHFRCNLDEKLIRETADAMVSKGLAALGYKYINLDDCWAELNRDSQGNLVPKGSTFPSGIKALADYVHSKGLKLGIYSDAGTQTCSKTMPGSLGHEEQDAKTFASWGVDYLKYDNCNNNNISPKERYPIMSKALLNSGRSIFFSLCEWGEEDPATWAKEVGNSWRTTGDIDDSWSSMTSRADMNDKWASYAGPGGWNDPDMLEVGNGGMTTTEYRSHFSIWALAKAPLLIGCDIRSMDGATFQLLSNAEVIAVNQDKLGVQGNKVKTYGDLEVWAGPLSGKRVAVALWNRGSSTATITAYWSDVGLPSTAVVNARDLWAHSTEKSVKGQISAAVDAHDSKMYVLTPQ

SMILES | outcome
N[C@@H](CO)C(=O)NNCc1ccc(O)c(O)c1O | inactive
O=C(OCCN1CCCCC1)c1c[nH]c2ccccc12 | inactive
c1ccc2c(c1)CCC[C@H]2C1=NCCN1 | inactive
CCN(c1nc(N)c(C(=O)N=C(N)N)nc1Cl)C(C)C | inactive
CCN(CC)CCC[C@H](C)Nc1ccnc2cc(Cl)ccc12 | inactive
CCCCC[C@H](O)CCCC(=O)O | inactive
CC1(C)CCC(NC(=O)[C@H](N)CCC(=O)O)CC1 | inactive
COc1cc([C@H](O)C(=O)O)ccc1O | inactive
CC(=O)O[C@@H]1[C@H]([N+]2(C)CCCCC2)C[C@@H]2[C@@H]3CC[C@@H]4C[C@@H](OC(C)=O)[C@H]([N+]5(C)CCCCC5)C[C@@]4(C)[C@H]3CC[C@]21C | inactive
CCCCOc1cc(C[C@@H]2CNC(=O)N2)ccc1OC | inactive
CO[C@]1(C2=NCCN2)COc2ccccc2O1 | inactive
CNc1ncnc2c1ncn2[C@@H]1O[C@@H](CO)[C@H](O)[C@@H]1O | inactive
CC(C)(C)c1onc(OCP(=O)(O)O)c1C[C@@H](N)C(=O)O | inactive

— PubChem BioAssay (NCATS)
